Our source for the Potency and outcome values is PubChem BioAssay (Tox21).

Experiment [1] is described as follows: Nuclear factor erythroid 2-related factor 2/antioxidant responsive element (Nrf2/ARE) small molecule agonists: luciferase reporter gene qHTS assay in human keratinocytes (AID 1919969). Also: nearly all actives have a fitted effect of over 35% in size. Also: potency is read from the fitted curve at half-maximal effect. In general terms: Reporter assays use an easily measured gene product as a stand-in for the process of interest.
Experiment [2] concerns the target Gonadotropin-releasing hormone receptor (Homo sapiens) (UniProt P30968). Put plainly: Human gonadotropin-releasing hormone receptor (GnRHR) small molecule agonists, calcium flux assay in GnRHR-HEK293 cells (AID 1920063). Also: nearly all actives have a fitted effect of over 35% in size. The method in brief:
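We seeded human GnRHR-expressing HEK293 cells for 18 hours, loaded them with calcium dye for an hour at 37 C, added test compounds, and recorded fluorescence intensity kinetically for three minutes.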
(In general: Calcium assays in cells follow changes in intracellular calcium, usually with a dye or a luminescent sensor.)

For experiment [3], the target named is KiSS-1 receptor (Homo sapiens) (UniProt Q969F8). Put plainly: Human kisspeptin (KISS1R) small molecule agonists, calcium flux assay in KISS1R-HEK293 cells (AID 1920064; active = well fitted activation curve with a large enough effect in the repeat runs). The method in brief: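 Kinetic calcium assay, 1 s sampling over 3 min at Ex/Em 480/540, in HEK293 cells engineered with human KISS1R; compounds delivered in DMSO after 1 h dye loading.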
The nature of experiment [4]: G protein-coupled receptor (GPCR) small molecule agonists, calcium flux assay: HEK293 wild type cell line counter screen (AID 1920065). The method, boiled down: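 Calcium-sensitive dye, loaded 1 h at 37 C into cells cultured 18 h, reports compound-evoked calcium release as fluorescence (Ex/Em 480/540), measured over 3 min. Agonist mode; 15-point titrations, triplicate.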

Experiment [5] is described as follows: p53 small molecule agonists, cell-based qHTS assay with human liver microsomes (AID 1963577). The method, boiled down:
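Compounds act here after metabolic activation: human liver microsomes and NADPH, both at 0.5 mg/mL final, were co-added to p53RE-bla cells. Incubation ran 16 h at 37 C, followed by LiveBLAzer detection.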
For orientation: In qHTS, concentration-response curves come from the screen itself.

Experiment [6] in a line: p53 small molecule agonists, cell-based qHTS assay with rat liver microsomes (AID 1963578). The method, boiled down: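 Read-out is beta-lactamase reporter fluorescence (LiveBLAzer, 2 h, room temperature, dark) in p53RE-bla cells treated 16 h at 37 C with compound, rat liver microsomes and NADPH, both 0.5 mg/mL final.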
Experiment [7] in a line: p53 small molecule agonists, cell-based qHTS assay with human liver microsomes: qHTS cell viability counter screen (AID 1963579). Also: nearly all actives have a fitted effect of over 45% in size. The method in brief:
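Cells carrying the p53 response-element beta-lactamase reporter are treated for 16 h at 37 C with test compounds in the presence of human liver microsomes and NADPH (both 0.5 mg/mL final); ATP-based CellTiter-Glo luminescence then reports viability.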

Experiment [8] can be described thus: p53 small molecule agonists, cell-based qHTS assay with rat liver microsomes: qHTS cell viability counter screen (AID 1963580). Also: nearly all actives have a fitted effect of over 45% in size. The method in brief:
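p53RE-bla HCT-116 cells (4,000/well) rested 5 h at 37 C, then given Tox21 compounds in DMSO with rat liver microsomes (0.5 mg/mL final) plus NADPH (0.5 mg/mL final) for 16 h at 37 C. Viability read by CellTiter-Glo luminescence after 30 min at room temperature.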

Experiment [9] can be described thus: p53 small molecule agonists, cell-based qHTS assay: qHTS cell viability counter screen (AID 1963581). Also: nearly all actives have a fitted effect of over 45% in size. Also: potency is read from the fitted curve at half-maximal effect. The method in brief: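 Following 5 h attachment, HCT-116 p53RE-bla cells took up compound for 16 h at 37 C; the reporter was read with B/G FRET substrate (2 h RT), and viability then via CellTiter-Glo ATP luminescence.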
The nature of experiment [10]: p53 small molecule agonists, cell-based qHTS assay (AID 1963582; active = well fitted activation curve with a large enough effect in the signal ratio in the repeat runs, not every such curve was filed as active; the % refers to the signal ratio). The method, boiled down: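 In this cell-based concentration-response screen, a p53 response element drives beta-lactamase; cells received DMSO-borne compounds after 5 h culture and were incubated a further 16 h before FRET substrate development.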
The target of experiment [11] is 5-hydroxytryptamine receptor 2A (Homo sapiens) (UniProt P28223). Put plainly: 5-hydroxytryptamine receptor 2A (HTR2A) small molecule antagonists, cell-based qHTS assay (AID 1963586). Also: nearly all actives have a fitted effect of over 45% in size. The method in brief: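 Antagonist-mode intracellular calcium assay: DOI (4 nM) added after 5 min compound pre-incubation at room temperature to dye-loaded HTR2A-CHO cells. Fluorescence followed for 3 min, sampled every second.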

Experiment [12] has the same target. Description: 5-hydroxytryptamine receptor 2A (HTR2A) small molecule agonists, cell-based qHTS assay (AID 1963587). Also: nearly all actives have a fitted effect of over 30% in size. The method, boiled down:
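HTR2A-CHO cells, plated 18 h at 37 C/5% CO2, dye-loaded 1 h at 37 C; compounds in DMSO added by pin tool (agonist mode). Intracellular calcium flux read as kinetic fluorescence on FDSS over 2 min at 1 s intervals.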

Experiment [13] addresses Muscarinic acetylcholine receptor M1 (Homo sapiens) (UniProt P11229). Description: Cholinergic receptor muscarinic 1 (CHRM1) small molecule antagonists, cell-based qHTS assay (AID 1963588). Also: nearly all actives have a fitted effect of over 40% in size. Also: potency is read from the fitted curve at half-maximal effect. The method in brief:
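CHRM1-CHO calcium-flux assay, antagonist mode. Cells were seeded 18 h, dye-loaded 1 h at 37 C and given compound for 5 min at RT, then acetylcholine was added at 50nM. FDSS fluorescence was read 3 min; 15 concentrations, three runs.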

Experiment [14] shares this target. Put plainly: Cholinergic receptor muscarinic 1 (CHRM1) small molecule agonists, cell-based qHTS assay (AID 1963589). Also: nearly all actives have a fitted effect of over 35% in size. The method in brief:
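Measures agonist-induced intracellular calcium rise. Stable human CHRM1 CHO line, 1 h dye load at 37 C, compounds from DMSO, kinetic fluorescence read.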

Experiment [15] in a line: cAMP Responsive Elements (CRE) small molecule agonists, cell-based qHTS assay (AID 1963590). The method, boiled down:
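A CRE-responsive beta-lactamase reporter in HEK 293T cells was used. Treatment ran 3 h at 37 C; detection used LiveBLAzer B/G FRET substrate for 2 h at room temperature.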

A short description of experiment [16]: cAMP Responsive Elements (CRE) small molecule antagonists, cell-based qHTS assay (AID 1963591; active = well fitted inhibition curve with a large enough effect in the signal ratio in the repeat runs, not every such curve was filed as active; the % refers to the signal ratio; also: potency is read from the fitted curve at half-maximal effect). The method in brief: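 HEK293T cells carrying a CRE-driven beta-lactamase reporter receive compound and NKH477 (0.25 uM final) for 3 h. Fluorescence from LiveBLAzer B/G FRET substrate is read after 2 h at room temperature.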
Experiment [17] has as its target Beta-2 adrenergic receptor (Homo sapiens) (UniProt P07550). Description: Adrenergic beta2 receptor (ADRB2) small molecule antagonists, cell-based qHTS assay (AID 1963592). Also: series mostly up to about 92 µM; nearly all actives have a fitted effect of over 50% in size. The method, boiled down: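 Cells (CHO, stable ADRB2 overexpression) incubated 18-20hr at 37C; compounds added from DMSO; agonist mix (1nM isoproterenol, 100uM IBMX, 25uM Ro-20-1724) added; 0.5hr RT; d2-cAMP and anti-cAMP-cryptate added; 1hr RT; 665/615 nm read.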

The target of experiment [18] is D(2) dopamine receptor (Homo sapiens) (UniProt P14416). Put plainly: Dopamine D2 receptor (DRD2) small molecule antagonists, cell-based qHTS assay (AID 1963595; active = well fitted inhibition curve with a large enough effect in the signal ratio in the repeat runs, with a control signal flat; the % refers to the signal ratio). The method, boiled down: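 In this cell-based antagonist screen, compounds act for 10 min at room temperature before a 30 min challenge with 12 nM quinpirole and 200 nM NKH477. cAMP is quantified by HTRF competition in DRD2-HEK293 cells containing 0.1 mM Ro20-1724.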

Experiment [19] has the same target. Put plainly: Dopamine D2 receptor (DRD2) small molecule agonists, cell-based qHTS assay (AID 1963594). Also: nearly all actives have a fitted effect of over 35% in size. The method, boiled down: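 HEK293 cells stably expressing DRD2 were cultured 24 h at 37 C, then given Ro20-1724 (0.1 mM final) and compounds for 10 min at room temperature. NKH477 (200nM) was then added for 30 min. cAMP was read by HTRF.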

Values without a mark were called inactive. Results filed as inconclusive are left out. Calls of active or inactive are those of the source. Unless noted, calls follow the shape of the full dose curve.

Beta-2 adrenergic receptor (Homo sapiens), sequence (P07550 whole entry, looked up): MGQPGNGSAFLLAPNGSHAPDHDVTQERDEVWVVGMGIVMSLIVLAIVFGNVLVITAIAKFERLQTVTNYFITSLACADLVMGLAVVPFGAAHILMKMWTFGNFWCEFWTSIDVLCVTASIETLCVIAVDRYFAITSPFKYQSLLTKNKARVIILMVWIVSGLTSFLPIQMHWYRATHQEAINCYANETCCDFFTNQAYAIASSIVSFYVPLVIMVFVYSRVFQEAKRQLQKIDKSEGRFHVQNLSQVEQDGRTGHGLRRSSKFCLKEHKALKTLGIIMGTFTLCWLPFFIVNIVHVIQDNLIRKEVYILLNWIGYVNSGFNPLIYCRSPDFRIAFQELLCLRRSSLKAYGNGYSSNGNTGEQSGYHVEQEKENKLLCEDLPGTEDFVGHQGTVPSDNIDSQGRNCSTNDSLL
D(2) dopamine receptor (Homo sapiens), sequence (P14416 whole entry, looked up): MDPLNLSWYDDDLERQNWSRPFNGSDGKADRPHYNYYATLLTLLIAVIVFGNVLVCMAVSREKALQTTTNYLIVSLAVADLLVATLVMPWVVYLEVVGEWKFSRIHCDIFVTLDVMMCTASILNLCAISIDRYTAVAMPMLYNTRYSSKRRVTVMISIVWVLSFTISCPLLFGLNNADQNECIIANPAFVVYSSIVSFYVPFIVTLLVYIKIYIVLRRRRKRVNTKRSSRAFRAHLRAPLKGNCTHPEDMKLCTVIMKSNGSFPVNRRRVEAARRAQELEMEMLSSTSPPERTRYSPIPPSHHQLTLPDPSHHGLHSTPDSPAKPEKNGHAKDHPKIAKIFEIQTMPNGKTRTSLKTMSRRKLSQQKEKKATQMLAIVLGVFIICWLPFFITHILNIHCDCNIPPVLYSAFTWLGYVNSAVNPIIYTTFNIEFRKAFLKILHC
Muscarinic acetylcholine receptor M1 (Homo sapiens), sequence (P11229 whole entry, looked up): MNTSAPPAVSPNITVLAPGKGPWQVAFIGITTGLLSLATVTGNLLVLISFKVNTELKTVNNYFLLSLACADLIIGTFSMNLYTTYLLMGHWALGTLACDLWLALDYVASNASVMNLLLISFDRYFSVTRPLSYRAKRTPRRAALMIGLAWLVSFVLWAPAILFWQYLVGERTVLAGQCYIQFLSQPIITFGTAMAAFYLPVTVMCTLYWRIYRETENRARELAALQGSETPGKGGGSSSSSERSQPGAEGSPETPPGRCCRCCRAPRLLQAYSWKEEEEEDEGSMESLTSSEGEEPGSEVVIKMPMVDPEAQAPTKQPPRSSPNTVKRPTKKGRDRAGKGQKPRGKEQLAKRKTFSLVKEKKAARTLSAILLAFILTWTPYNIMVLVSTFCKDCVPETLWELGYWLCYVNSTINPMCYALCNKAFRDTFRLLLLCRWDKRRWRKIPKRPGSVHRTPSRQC
Gonadotropin-releasing hormone receptor (Homo sapiens), sequence (P30968 whole entry, looked up): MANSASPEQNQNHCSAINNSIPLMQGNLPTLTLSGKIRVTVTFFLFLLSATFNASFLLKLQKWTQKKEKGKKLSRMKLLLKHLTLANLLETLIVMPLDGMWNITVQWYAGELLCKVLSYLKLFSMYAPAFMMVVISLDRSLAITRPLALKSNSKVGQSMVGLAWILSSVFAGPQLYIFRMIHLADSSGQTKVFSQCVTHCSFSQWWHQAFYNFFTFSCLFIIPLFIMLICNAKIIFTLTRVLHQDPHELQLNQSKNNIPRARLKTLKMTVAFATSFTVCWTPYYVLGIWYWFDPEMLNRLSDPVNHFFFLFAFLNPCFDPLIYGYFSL
KiSS-1 receptor (Homo sapiens), sequence (Q969F8 whole entry, looked up): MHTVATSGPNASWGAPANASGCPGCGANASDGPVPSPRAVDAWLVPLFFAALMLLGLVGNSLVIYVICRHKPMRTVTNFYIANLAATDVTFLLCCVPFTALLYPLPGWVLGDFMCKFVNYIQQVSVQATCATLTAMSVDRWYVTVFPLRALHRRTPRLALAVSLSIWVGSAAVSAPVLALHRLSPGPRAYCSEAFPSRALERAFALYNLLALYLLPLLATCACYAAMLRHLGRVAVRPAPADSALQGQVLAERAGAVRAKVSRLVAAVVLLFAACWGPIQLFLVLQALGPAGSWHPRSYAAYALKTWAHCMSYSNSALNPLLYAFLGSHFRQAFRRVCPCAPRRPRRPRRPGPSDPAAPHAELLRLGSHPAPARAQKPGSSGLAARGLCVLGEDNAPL
5-hydroxytryptamine receptor 2A (Homo sapiens), sequence (P28223 whole entry, looked up): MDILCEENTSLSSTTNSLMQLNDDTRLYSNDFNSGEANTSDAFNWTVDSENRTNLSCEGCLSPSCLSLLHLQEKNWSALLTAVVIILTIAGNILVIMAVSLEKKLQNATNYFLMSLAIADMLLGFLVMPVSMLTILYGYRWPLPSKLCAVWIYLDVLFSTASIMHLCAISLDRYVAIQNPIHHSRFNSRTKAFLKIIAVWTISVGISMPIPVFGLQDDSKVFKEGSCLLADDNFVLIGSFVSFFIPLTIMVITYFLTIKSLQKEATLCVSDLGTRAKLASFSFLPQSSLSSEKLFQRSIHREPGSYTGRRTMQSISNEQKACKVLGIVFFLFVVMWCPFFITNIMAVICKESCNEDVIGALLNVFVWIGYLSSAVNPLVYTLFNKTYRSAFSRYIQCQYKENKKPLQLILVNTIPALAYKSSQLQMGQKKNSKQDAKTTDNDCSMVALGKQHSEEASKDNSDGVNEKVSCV

As to `O=C1O[C@@H]2[C@@H](O)[C@H](O)O[C@@H]2[C@H]1O`, the Potency entry in [1], in [2], in experiment [5], in experiment [6], in experiment [7] and in experiment [8] was “inactive” throughout. Moreover, the Potency result in experiment [9], in experiment [10], in experiment [11], in experiment [12], in [13] and in experiment [14] was “inactive” throughout. The Potency entry in experiment [15], in [16], in experiment [17] and in [18] was “inactive” throughout. For the same compound, the result in experiment [3] and in experiment [4] was inactive.
In the case of `O=Cc1c(Cl)cccc1Cl`, the Potency entry in [1], in experiment [2], in experiment [5], in experiment [6], in [7] and in [8] was “inactive” throughout. Besides, the Potency entry in [9], in experiment [10], in [11], in experiment [13], in experiment [14] and in [16] was “inactive” throughout. Besides, the Potency entry in experiment [17], in experiment [19] and in experiment [18] was “inactive” in each case. The outcome in [3] and in [4] was inactive.
Regarding `Nc1ccc(S(=O)(=O)NC(=O)c2ccccc2)cc1`, the Potency entry in experiment [1], in [2], in experiment [5], in experiment [6], in [7] and in experiment [8] was “inactive” throughout. In addition, the Potency result in [9], in [10], in experiment [15], in experiment [16], in experiment [17] and in experiment [19] was “inactive” in each case. For the same compound, the Potency entry in experiment [18] is “inactive”. In addition, the outcome in experiment [3] and in [4] was inactive.
In the case of `COc1ccc(C)cc1[N+](=O)[O-]`, the Potency result in [1], in experiment [2], in experiment [5], in [6], in experiment [7] and in experiment [8] was “inactive” each time. Also, the Potency entry in experiment [9], in [10], in experiment [11], in [12], in [13] and in experiment [14] was “inactive” throughout. In addition, the Potency result in [15], in [17] and in experiment [19] was “inactive” in each case. In addition, the result in experiment [3] and in experiment [4] was inactive.
For `CC(C)C(O)C(C)(C)CO` (stereo unspecified), the Potency result in experiment [1], in experiment [2], in experiment [5], in experiment [6], in [7] and in experiment [8] was “inactive” in each case. The Potency result in [10], in experiment [11], in experiment [12], in experiment [14], in experiment [15] and in experiment [17] was “inactive” throughout. Moreover, the Potency result in [19] and in experiment [18] was “inactive” each time. Besides, the outcome in [3] and in [4] was inactive. For the same compound, the Potency in experiment [9] was 3.75 µM (active); in experiment [13], 487 nM (active); in [16], 56.2 µM (active).
With `CCC1(C)NC(=O)NC1=O` (stereo unspecified), the Potency entry in [1], in experiment [2], in experiment [5], in experiment [6], in experiment [7] and in experiment [9] was “inactive” in each case. In addition, the Potency result in [10], in experiment [12], in [13], in [14], in experiment [15] and in experiment [16] was “inactive” throughout. Besides, the Potency result in experiment [17], in [19] and in experiment [18] was “inactive” in each case. The result in experiment [3] and in experiment [4] was inactive.
Consider `COC(=O)C(C)O` (stereo unspecified), for which the Potency result in experiment [1], in experiment [2], in experiment [5], in experiment [6], in [7] and in [8] was “inactive” throughout. Also, the Potency result in experiment [11], in experiment [12], in experiment [13], in experiment [14], in experiment [15] and in experiment [16] was “inactive” in each case. Further, the Potency result in [17], in experiment [19] and in [18] was “inactive” in each case. In addition, the outcome in experiment [3] and in [4] was inactive.
Turning to `ONc1ccccc1`, the Potency in experiment [1] was 60.5 µM (active). Moreover, the Potency entry in experiment [2], in experiment [5], in [6], in [7], in experiment [8] and in experiment [10] was “inactive” each time. Also, the Potency entry in experiment [11], in [13], in [15], in experiment [16], in experiment [17] and in experiment [19] was “inactive” throughout. Moreover, the Potency entry in experiment [18] was “inactive”. Also, the outcome in [3] and in experiment [4] was inactive.
